Source: PubChem BioAssay (EPA / NIEHS)
Calls of active or inactive are those of the source. How the source made its calls: active means hit-call score of the fitted dose curve at least 0.9, where 1 is the maximum; inconclusive means response in the unintended direction; inactive means score below 0.9.

Each compound was assayed against Estrogen receptor beta (Homo sapiens) (UniProt Q92731) (assay: OT_ER_ERbERb_1440: Odyssey Thera (OT) 24-hour HEK293T Protein-Complementation Assay for Estrogen Receptor-beta/-beta Homodimer (AID 2283380);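 further: scored as signal increase over DMSO baseline for both agonists and antagonists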).
Sequence of Estrogen receptor beta (Homo sapiens) (Q92731 whole entry, looked up, the tested form may be a part): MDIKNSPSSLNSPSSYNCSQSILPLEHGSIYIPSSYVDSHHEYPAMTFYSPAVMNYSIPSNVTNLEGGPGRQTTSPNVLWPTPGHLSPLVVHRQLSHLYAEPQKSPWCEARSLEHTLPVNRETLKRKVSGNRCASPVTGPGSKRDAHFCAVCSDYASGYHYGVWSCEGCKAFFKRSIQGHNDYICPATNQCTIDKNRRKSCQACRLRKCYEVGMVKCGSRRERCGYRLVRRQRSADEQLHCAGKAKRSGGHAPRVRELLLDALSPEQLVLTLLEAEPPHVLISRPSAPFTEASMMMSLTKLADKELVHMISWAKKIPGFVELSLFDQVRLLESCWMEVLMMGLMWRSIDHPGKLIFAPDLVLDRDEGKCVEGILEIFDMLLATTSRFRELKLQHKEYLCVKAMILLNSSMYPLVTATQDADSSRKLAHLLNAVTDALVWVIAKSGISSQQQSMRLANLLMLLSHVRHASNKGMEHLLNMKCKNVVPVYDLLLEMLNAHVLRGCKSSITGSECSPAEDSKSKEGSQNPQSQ
In short: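 HEK293T cells stably expressing ER beta LBD (aa 310-547) homodimer fragment-complementation reporter, dosed 24 h. Cells formaldehyde-fixed, Draq5-stained; gain in nuclear (agonist) or nuclear plus cytoplasmic (antagonist) fluorescence versus DMSO read by laser scanning cytometry.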
In the case of `COc1ccc(-c2ccccc2)cc1NNC(=O)OC(C)C`, the outcome is reported as “inactive”. In the case of `CSC(=O)c1c(C(F)F)nc(C(F)(F)F)c(C(=O)SC)c1CC(C)C`, the AC50 is reported as 21.5 µM (active). `Cn1c(-c2ccccc2)cc(-c2ccccc2)[n+]1C` was tested, and the outcome was “inactive”. For `COC(=O)c1c(C(F)F)nc(C(F)(F)F)c(C2=NCCS2)c1CC(C)C`, the AC50 was 43.7 µM (active). `CCCC(=NOCC)C1=C(O)CC(CC(C)SCC)CC1=O` (stereo unspecified) was tested, and the outcome was “inactive”. With `CC1(C)C(C(=O)OC(C#N)c2cccc(Oc3ccccc3)c2)C1(C)C` (stereo unspecified) the outcome was “inactive”. In the case of `CCOc1nc(F)cc2nc(S(=O)(=O)Nc3c(Cl)cccc3Cl)nn12`, the outcome is reported as “inactive”. With `C=C(C)CN(CC)c1c([N+](=O)[O-])cc(C(F)(F)F)cc1[N+](=O)[O-]` the outcome was “inactive”. In the case of `COP(=S)(OC)SCn1nnc2ccccc2c1=O`, the outcome is reported as “inactive”. With `CCN(CC)C(=O)C(C)Oc1cccc2ccccc12` (stereo unspecified) the outcome was “inactive”. In the case of `Cc1c(COC(=O)[C@@H]2[C@H](/C=C(\Cl)C(F)(F)F)C2(C)C)cccc1-c1ccccc1`, the outcome is reported as “inactive”. With `CC1(C)CCC(=Cc2ccc(Cl)cc2)C1(O)Cn1cncn1` (stereo unspecified) the outcome was “inactive”. With `CC1(C)CON(Cc2ccccc2Cl)C1=O` the outcome was “inactive”. `CC1(C)C(C=C(Cl)Cl)C1C(=O)OC(C#N)c1cccc(Oc2ccccc2)c1` (stereo unspecified) was tested, and the outcome was “inactive”. For `COC(=O)N(C(=O)N1CO[C@@]2(C(=O)OC)Cc3cc(Cl)ccc3C2=N1)c1ccc(OC(F)(F)F)cc1`, the outcome was “inactive”. With `Cc1cnc(C2=NC(C)(C(C)C)C(=O)N2)c(C(=O)O)c1` (stereo unspecified) the outcome was “inactive”. `CC(C)(C)C(=O)C(Oc1ccc(Cl)cc1)n1cncn1` (stereo unspecified) was tested, and the outcome was “inactive”. With `OC(c1ccc(Cl)cc1)(c1ccc(Cl)cc1)C(Cl)(Cl)Cl` the AC50 was 12.3 µM (active). For `CCOc1cc(C(C)(C)C)ccc1C1COC(c2c(F)cccc2F)=N1` (stereo unspecified), the outcome was “inactive”. In the case of `COCc1cnc(C2=NC(C)(C(C)C)C(=O)N2)c(C(=O)O)c1` (stereo unspecified), the outcome is reported as “inactive”. With `CCOP(=O)(OCC)Oc1nc(Cl)c(Cl)cc1Cl` the outcome was “inactive”. `COP(=S)(OC)Oc1ccc([N+](=O)[O-])c(C)c1` was tested, and the outcome was “inactive”. In the case of `COC(=O)NC(=S)Nc1ccccc1NC(=S)NC(=O)OC`, the outcome is reported as “inactive”. `Clc1nc(Cl)nc(Nc2ccccc2Cl)n1` was tested, and the outcome was “inactive”. With `CCOC(=O)C(C)OC(=O)c1cc(Oc2ccc(C(F)(F)F)cc2Cl)ccc1[N+](=O)[O-]` (stereo unspecified) the outcome was “inactive”. In the case of `CCCCC(O)(Cn1cncn1)c1ccc(Cl)cc1Cl` (stereo unspecified), the outcome is reported as “inactive”.
